# Measurements as given in the supplement of paper PMC8728848.
# Only a selection was taken, and the strongest signals are over-represented in it overall.
# Experiments:
# Experiment in all cases: glycan array binding signal (z-score within array); higher = stronger binding
# Conditions in all cases: glycan notation: IUPAC condensed, linker removed
# [1] = biological target: Fuc(a1-2)Gal(b1-3)[Fuc(a1-4)]GlcNAc(b1-2)Man(a1-3)[Fuc(a1-2)Gal(b1-3)[Fuc(a1-4)]GlcNAc(b1-2)Man(a1-3)]Man(b1-4)GlcNAc(b1-4)GlcNAc
# In short: (§1)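 Glycan array data came from 3228 arrays in the Consortium for Functional Glycomics database, and only arrays with an available protein sequence were kept. Glycan names were put into IUPAC-condensed notation, and columns mapping to the same glycan were averaged. The binding signal is a within-array Z-score, averaged across arrays of one protein sequence run at different concentrations or buffers and across linkers. A negative Z-score can be read as non-binding.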
# [2] = biological target: Fuc(a1-2)Gal(b1-4)Fuc(a1-3)]GlcNAc(b1-2)Man(a1-3)[Fuc(a1-2)Gal(b1-4)[Fuc(a1-3)]GlcNAc(b1-2)Man(a1-6)]Man(b1-4)GlcNAc(b1-4)GlcNAc
# In short: as §1
# Fuc(a1-2)Gal(b1-4)GlcNAc = biological target: Fuc(a1-2)Gal(b1-4)GlcNAc
# In short: as §1
# [3] = biological target: Fuc(a1-2)Gal(b1-4)[Fuc(a1-3)]GlcNAc(b1-2)[Fuc(a1-2)Gal(b1-4)[Fuc(a1-3)]GlcNAc(b1-4)]Man(a1-3)[Fuc(a1-2)Gal(b1-4)[Fuc(a1-3)]GlcNAc(b1-2)Man(a1-6)]Man(b1-4)GlcNAc(b1-4)GlcNAc
# In short: as §1
# [4] = biological target: Fuc(a1-2)Gal(b1-4)[Fuc(a1-3)]GlcNAc(b1-3)Gal(b1-4)[Fuc(a1-3)]GlcNAc(b1-3)Gal(b1-4)[Fuc(a1-3)]GlcNAc
# In short: as §1
# [5] = biological target: Fuc(a1-2)Gal6S(b1-4)Glc6S
# In short: as §1
# [6] = biological target: Fuc(a1-2)[GalNAc(a1-3)]Gal
# In short: as §1
# [7] = biological target: Fuc(a1-2)[GalNAc(a1-3)]Gal(b1-3)GalNAc(a1-3)[Fuc(a1-2)]Gal(b1-4)GlcNAc
# In short: as §1
# [8] = biological target: Gal(a1-3)Gal(b1-4)GlcNAc(b1-2)Man
# In short: as §1
# [9] = biological target: Gal(a1-3)Gal(b1-4)[Fuc(a1-3)]GlcNAc(b1-2)Man(a1-3)[Gal(a1-3)Gal(b1-4)[Fuc(a1-3)]GlcNAc(b1-2)Man(a1-6)]Man(b1-4)GlcNAc(b1-4)GlcNAc
# In short: as §1
# Gal(a1-4)Gal(b1-4)Glc = biological target: Gal(a1-4)Gal(b1-4)Glc
# In short: as §1
# [10] = biological target: Gal(b1-3)GlcNAc(a1-6)Gal(b1-4)GlcNAc
# In short: as §1
# [11] = biological target: Gal(b1-3)GlcNAc(b1-3)Gal(b1-4)GlcNAc(b1-2)Man(a1-3)[Gal(b1-3)GlcNAc(b1-3)Gal(b1-4)GlcNAc(b1-2)Man(a1-6)]Man(b1-4)GlcNAc(b1-4)GlcNAc
# In short: as §1
# [12] = biological target: Gal(b1-4)GlcNAc(b1-2)Man(a1-6)[Man(a1-3)]Man(b1-4)GlcNAc(b1-4)GlcNAc
# In short: as §1
# [13] = biological target: Gal(b1-4)GlcNAc(b1-3)Gal(b1-4)GlcNAc(b1-2)Man(a1-3)[Gal(b1-4)GlcNAc(b1-3)Gal(b1-4)GlcNAc(b1-2)Man(a1-6)]Man(b1-4)GlcNAc(b1-4)GlcNAc
# In short: as §1
# [14] = biological target: Gal(b1-4)GlcNAc(b1-3)Gal(b1-4)GlcNAc(b1-2)[Gal(b1-4)GlcNAc(b1-3)Gal(b1-4)GlcNAc(b1-6)]Man(a1-6)[Gal(b1-4)GlcNAc(b1-3)Gal(b1-4)GlcNAc(b1-2)Man(a1-3)]Man(b1-4)GlcNAc(b1-4)GlcNAc
# In short: as §1
# [15] = biological target: Gal(b1-4)GlcNAc(b1-3)Gal(b1-4)GlcNAc(b1-2)[Gal(b1-4)GlcNAc(b1-3)Gal(b1-4)GlcNAc(b1-6)]Man(a1-6)[Gal(b1-4)GlcNAc(b1-3)Gal(b1-4)GlcNAc(b1-2)Man(a1-3)]Man(b1-4)GlcNAc(b1-4)[Fuc(a1-6)]GlcNAc
# In short: as §1
# [16] = biological target: Gal(b1-4)GlcNAc(b1-3)Gal(b1-4)GlcNAc(b1-3)Gal(b1-4)GlcNAc
# In short: as §1
# [17] = biological target: Gal(b1-4)GlcNAc(b1-3)Gal(b1-4)GlcNAc(b1-3)Gal(b1-4)GlcNAc(b1-2)Man(a1-3)[Gal(b1-4)GlcNAc(b1-3)Gal(b1-4)GlcNAc(b1-3)Gal(b1-4)GlcNAc(b1-2)Man(a1-6)]Man(b1-4)GlcNAc(b1-4)GlcNAc
# In short: as §1
# [18] = biological target: Gal(b1-4)GlcNAc(b1-3)Gal(b1-4)GlcNAc(b1-3)Gal(b1-4)GlcNAc(b1-3)Gal(b1-4)GlcNAc(b1-3)Gal(b1-4)GlcNAc(b1-2)Man(a1-3)[Gal(b1-4)GlcNAc(b1-3)Gal(b1-4)GlcNAc(b1-3)Gal(b1-4)GlcNAc(b1-3)Gal(b1-4)GlcNAc(b1-3)Gal(b1-4)GlcNAc(b1-2)Man(a1-6)]Man(b1-4)GlcNAc(b1-4)[Fuc(a1-6)]GlcNAc
# In short: as §1
# [19] = biological target: Gal(b1-4)GlcNAc(b1-3)Gal(b1-4)GlcNAc(b1-3)GalNAc
# In short: as §1
# [20] = biological target: Gal(b1-4)GlcNAc(b1-3)[Fuc(a1-3)GlcNAc(b1-6)]Gal(b1-4)Glc
# In short: as §1
# Gal(b1-6)Gal = biological target: Gal(b1-6)Gal
# In short: as §1
# [21] = biological target: Gal3S(b1-4)[Fuc(a1-3)]Glc6S
# In short: as §1
# Gal6S(b1-3)GlcNAc = biological target: Gal6S(b1-3)GlcNAc
# In short: as §1
binder,measurement,setting,value
"Erv46-EDTA (Saccharomyces cerevisiae), P39727 (protein) MKFLVNVALVFMVVYISYIYAAAPEHHHHHHDYDIPTTENLYFQGAMDSVVTRPQLVVDRDRHAKLELNMDVTFPSMPCDLVNLDIMDDSGEMQLDILDAGFTMSRLNSEGRPVGDATELHVGGNGDGTAPVNNDPNYCGPCYGAKDQSQNENLAQEEKVCCQDCDAVRSAYLEAGWAFFDGKNIEQCEREGYVSKINEHLNEGCRIKGSAQINRIQGNLHFAPGKPYQNAYGHFHDTSLYDKTSNLNFNHIINHLSFGKPIQSHSKLLGNDKRHGGAVVATSPLDGRQVFPDRNTHFHQFSYFAKIVPTRYEYLDNVVIETAQFSATFHSRPLAGGRDKDHPNTLHVRGGIPGMFVFFEMSPLKVINKEQ",glycan array binding signal (z-score),[1],0.467
same,glycan array binding signal (z-score),[2],3.11
same,glycan array binding signal (z-score),Fuc(a1-2)Gal(b1-4)GlcNAc,-0.508
same,glycan array binding signal (z-score),[3],2.34
same,glycan array binding signal (z-score),[4],-0.775
same,glycan array binding signal (z-score),[5],0.075
same,glycan array binding signal (z-score),[6],-0.619
same,glycan array binding signal (z-score),[7],-0.454
same,glycan array binding signal (z-score),[8],0.805
same,glycan array binding signal (z-score),[9],2.74
same,glycan array binding signal (z-score),Gal(a1-4)Gal(b1-4)Glc,0.54
same,glycan array binding signal (z-score),[10],-0.279
same,glycan array binding signal (z-score),[11],0.126
same,glycan array binding signal (z-score),[12],-0.001
same,glycan array binding signal (z-score),[13],4.93
same,glycan array binding signal (z-score),[14],2.71
same,glycan array binding signal (z-score),[15],2.65
same,glycan array binding signal (z-score),[16],0.66
same,glycan array binding signal (z-score),[17],3.36
same,glycan array binding signal (z-score),[18],1.81
same,glycan array binding signal (z-score),[19],2.4
same,glycan array binding signal (z-score),[20],-0.11
same,glycan array binding signal (z-score),Gal(b1-6)Gal,-0.241
same,glycan array binding signal (z-score),[21],0.233
same,glycan array binding signal (z-score),Gal6S(b1-3)GlcNAc,-0.805
